Test results taken from PubChem BioAssay (NCATS).
Records with an inconclusive call do not appear. A call without a number means that no potency is given here. Activity calls are given as the source filed them. Calls follow the shape of the dose curve; as a rule, active = well fitted inhibition curve with a large enough effect; inconclusive = small, poorly fitted or top-dose-only effect; inactive = no such curve, though single readings can be large or run the other way.

biological target: Retinaldehyde dehydrogenase 3 (Homo sapiens) (UniProt P47895); assay: qHTS for Inhibitors of the Aldehyde Dehydrogenase Family (ALDH1A3) Primary screen (AID 2061315); conditions: ALDH inhibition qHTS; series mostly up to 56 µM

Row | SMILES | Potency
1 | CCCn1c(-c2ccc(F)cc2)nc2c(NCCN3CCOCC3)nc(C)nc21 | inactive
2 | O=C(OCC#CCSc1nnc(-c2ccccc2Cl)o1)c1ccc(F)cc1 | inactive
3 | O=C1CCCC2=C1C(c1[nH]ncc1Cl)NC(=NCc1ccoc1)N2 (centres undefined) | inactive
4 | O=C1CCCC2=C1C(c1ccccc1Br)N=C(Nc1nc3ccccc3o1)N2 (centres undefined) | inactive
5 | Cn1c2ccsc2c2cnn(Cc3ccccc3F)c(=O)c21 | inactive
6 | COc1cccc(N2C(=O)c3ccccc3C2=O)n1 | inactive
7 | C=C(NC(=O)C(=C)NC(=O)c1csc(C2=NC3c4csc(n4)C4NC(=O)c5csc(n5)C(C(C)(O)C(C)O)NC(=O)C5CSC(=N5)/C(=C/C)NC(=O)C(C(C)O)NC(=O)c5csc(n5)C3(CC2)NC(=O)C(C)NC(=O)C(=C)NC(=O)C(C)NC(=O)C(C(C)CC)NC2C=Cc3c(C(C)O)cc(nc3C2O)C(=O)OC4C)n1)C(N)=O (centres undefined) | inactive
8 | O=C1CCCC2=C1C1(CCCOC1)N=C(Nc1nc3ccccc3o1)N2 (centres undefined) | inactive
9 | COc1ccc(C2Nc3ccccc3C(=O)N2Cc2cccnc2)cc1COc1c(C)cccc1C (centres undefined) | inactive
10 | S=C(NCCCc1cnc[nH]1)NCCCN(Cc1ccc(Cl)cc1)c1ccc(Br)cn1 | inactive
11 | CC1CCC2(C(=O)OC3OC(COC4OC(CO)C(O)C(O)C4O)C(O)C(O)C3O)CCC3(C)C(=CCC4C5(C)CCC(O)C(C)(C(=O)O)C5CCC43C)C2C1(C)O (centres undefined) | inactive
12 | COC(=O)c1ccccc1NC(=O)c1ccc(F)cc1F | inactive
13 | Cc1ccc(NS(=O)(=O)c2cc3c(cc2/C=C/c2ccccc2)NC(=O)CO3)cc1C | inactive
14 | c1cncc(-c2ccc(CNc3nc(-n4ccnc4)nc4ccccc34)cc2)c1 | inactive
15 | CC(=O)Nc1ccc(S(=O)(=O)Nc2ccc(C)c(C)c2)cc1 | inactive
16 | Cc1ccc(S(=O)(=O)Nc2cc(Br)ccc2C(=O)Nc2nc(-c3ccccc3)cs2)cc1 | inactive
17 | O=C1CCc2cc(S(=O)(=O)Nc3ccc4ccccc4c3)ccc2N1 | inactive
18 | O=C(COc1ccc(F)cc1)NCCc1nc2ccccc2[nH]1 | inactive
19 | O=C(Cn1cc(CNCc2ccccc2)nn1)Nc1cc(C(F)(F)F)ccc1Cl | inactive
20 | CC(C)C[C@@H]1NC(=O)[C@@H](Cc2ccccc2)NC(=O)C(CCCCCC(=O)C2CO2)NC(=O)[C@@H]2CCCCN2C1=O (some centres undefined) | inactive
21 | C=C(C)C(=O)O[C@H]1CC2=CC(C/C(C)=C\[C@H]3OC(=O)C(=C)[C@H]13)OC2=O (some centres undefined) | inactive
22 | CCCn1ncc(CN2CCCC(C(=O)c3cccc(OC(C)C)c3)C2)c1C (centres undefined) | inactive
23 | COc1ccc(C2c3c(n(Cc4ccccc4)cnc3=N)Oc3ccc4ccccc4c32)cc1OC (centres undefined) | inactive
24 | COc1cc(OC)cc(C2=Nn3c(nnc3-c3ccccc3O)SC2)c1 | inactive
